FMDV inh: antivirals against foot and mouth disease virus; FMDV antiviral cell-based qHTS; Potency, µM (doses to about 57.9 µM), hits mostly inhibitors; 410,000 compounds, 1.2% hits; calls by dose curve; tested in HEK293T cells; note: read-out not given here; nearly all actives have a fitted effect of over 45% in size
HCMV antiviral: blocks human cytomegalovirus replication | AID 1259415 | activity change, negative = inhibition, % at 57.5 µM | 410,000 compounds, 4.5% hits | HFF cells, HCMV-luciferase reporter, 72 h; hits give low values; in the data active = activity change below about -60%; inconclusive = no clear call, values can overlap the other calls; inactive = above about -39%
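Steps: HFFs plated, 16 h 37C; compounds added; HCMV-luciferase added to MOI 1 PFU/cell; 72 h 37C; OneGlo reagent, 5 min room temperature; luminescence read, normalized to controls.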
LASV entry inh: inhibitors of Lassa virus binding or cell entry; Lassa virus pseudotype entry inhibition, cell reporter; Potency, µM (titrated, usually from 37.9 µM), hits mostly inhibitors; 300,000 compounds, 1.2% hits; AID 540256; calls by dose curve; tested in HEK293 cells; note: nearly all actives have a fitted effect of over 50% in size
MARV entry inh: blocks Marburg virus binding to or entry into cells; AID 540276; 300,000 compounds, 1.8% hits; Potency, µM (doses to about 37.8 µM), hits mostly inhibitors; Marburg virus pseudotyped entry inhibition, cell reporter; calls by dose curve; tested in HEK293 cells
Numbers stand for hits; 0 = inactive; ? = inconclusive; - = not tested or not shown; ! = not active in a repeat. Sampled rows, rich in hits. Any-hit rate of the full collection: about 6.2%.

SMILES	FMDV inh	HCMV antiviral	LASV entry inh	MARV entry inh
COC(=O)c1nc2ccc(N3CCOCC3)cc2c(C)c1C(=O)OC	0	0	0	?
CCc1ccc(OCCNC(=O)c2ccccc2SCc2ccccc2)cc1	?	-88	?	?
CN(C(=O)c1ccco1)c1nnc(C23CC4CC(CC(C4)C2)C3)s1	0	0	0	?
COc1ccc(C(=O)N2c3ccc(C)cc3C(C)(c3ccccc3)CC2(C)C)cc1 (stereo not given)	?	-71.2	0	-
COc1ccc(C2CC(=O)C3=C(C2)NC(C)=C(C#N)C3c2ccc(N(C)C)cc2)cc1 (stereo not given)	0	0	13µM	?
CCN(CC)S(=O)(=O)c1cc(NC(=S)NC(=O)C2CCCC2)ccc1C	0	-72	-	-
CNC(=O)OCc1nc(SSC(C)(C)C)n(C)c1COC(=O)NC	35.5µM	-75.9	?	?
CCN(CC)C(=O)CSc1n[nH]c(=O)n1CCc1ccccc1	0	0	0	0
CCc1ccccc1NC(=S)N1CCC(NC(=O)c2ccc(OC)cc2)CC1	0	0	0	0
COc1cc(C)c(C)cc1S(=O)(=O)N1CCN(Cc2ccccc2)CC1	-	-62	0	0
O=S(=O)(c1ccccc1)N1CCC(n2nnc3cc(F)ccc32)CC1	-	0	0	0
CC(C)[C@H](NC(=O)C1CCN(S(=O)(=O)c2ccccc2)CC1)C(=O)NCc1ccc(F)cc1	0	0	-	-
C1=C(CCNc2ncnc3c2[nH]c2ccccc23)CCCC1	0	-91	?	?
Cc1sc2ncnc(Sc3nnnn3-c3ccc(Cl)cc3)c2c1C	?	0	21µM	?
Cc1ccsc1C(=O)OCC(=O)NCc1cccs1	0	0	-	-
FC(F)(F)c1nc(N2CCCC2)ncc1-c1nnnn1-c1ccccc1	18µM	-72	0	0
CC(C)(C)c1cc(C(=O)NNc2ccc(OC(F)(F)F)cc2)n(Cc2ccccc2)n1	?	0	?	?
Cc1cc(C2=CC(=O)C[C@H](c3ccc(F)cc3)C2)ccc1F	0	-61.8	-	-
N#CC(C#N)=NNc1ccc(S(=O)(=O)N2CCCC2)cc1	32µM	0	0	?
CN(C)c1ccc(C=C2SC(=S)N(Cc3ccco3)C2=O)cc1	0	0	-	-
COc1ccc(CNC(=O)c2cc(-c3ccc(OC)c(OC)c3)nc3n[nH]c(-c4ccc(C)cc4)c23)cc1	0	-97	0	-
CCn1c(C(=O)N2CCC(C(=O)NCCc3ccc(C)cc3)CC2)cc2sccc21	?	-	-	0
CCOC(=O)c1ccc(N2C(=O)c3n[nH]c(C)c3C2c2ccc(OCC)cc2)cc1 (stereo not given)	?	-76	?	?
CN(C)c1ccc(/C=N/n2c(COc3ccccc3)n[nH]c2=S)cc1	0	0	0.92µM	0
O=C(NCCCN1CCOCC1)C(=O)NCC1OCCN1S(=O)(=O)c1ccc(F)cc1 (stereo not given)	0	0	0	0
SMILES	FMDV inh	HCMV antiviral	LASV entry inh	MARV entry inh
Cc1ccc(-n2cc(CNCCc3cscn3)c(-c3ccc(F)cc3)n2)cc1	0	0	?	13µM
CCn1c(C)cs/c1=N\S(=O)(=O)c1ccccc1	0	0	-	-
Cc1cc([N+](=O)[O-])ccc1NC(=O)Nc1ccccc1F	0	-61	0	0
O=C(c1ccc(S(=O)(=O)N2CCCCC2)cc1)N1CCN(CCN2C(=O)c3cccc4cccc(c34)C2=O)CC1	16µM	?	0	?
COc1ccc(NC(=O)N(C)C[C@@H]2Oc3cc(C#CCN(C)C)ccc3S(=O)(=O)N([C@H](C)CO)C[C@H]2C)cc1	0	0	-	-
O=C(CCc1ccccc1)N1CCc2c([nH]c3ccccc23)C1c1ccc(Cl)cc1 (stereo not given)	0	-68	?	-
CCOC(=O)N(C)c1c(CC)nc2c(OCc3ccc(Cl)cc3Cl)cccn12	0	0	-	-
CC(=O)Nc1ccc(NC(=S)NC(=O)c2ccc([N+](=O)[O-])cc2)cc1	0	0	0	0
N#CCCC12CCCCC1=Nc1ccccc12 (stereo not given)	0	0	0	0
O=C1CC(c2ccc(F)c(Br)c2)C2=C(CCCC2=O)N1 (stereo not given)	?	-102	0	0
COC(=O)[C@H](Cc1ccccc1)NC(=O)[C@@]1(C)C[C@@H]1[C@@H](NC(=O)OCc1ccccc1)c1ccccc1	0	0	0	0
Cc1oc(-c2cccc(Cl)c2)nc1CN1CCC(C(=O)N2CCN(c3ccccn3)CC2)CC1	20µM	-	-	-
CCOc1cc(NS(=O)(=O)c2ccc(NC(C)=O)cc2)c(OCC)cc1NC(=O)c1cccs1	0	-79	0	0
FC(F)(F)c1cc(CCN2C(=S)NC[C@@H]2c2ccccc2)cc(C(F)(F)F)c1	0	0	-	-
COc1ccc(N2C(N)=NC(N)=NC2(C)C)cc1	0	?	?	?
COc1ccc(N=C2NC(=O)/C(=C/c3ccc(O)c(OC)c3)S2)cc1	0	-64	3.7µM	?
O=C1C(=O)c2ccccc2C(O)=C1c1cccc([N+](=O)[O-])c1	40µM	-66	3.5µM	5.6µM
COc1cc(C2c3c(n[nH]c3C)C(=O)N2c2ccc(C)cc2)ccc1O (stereo not given)	0	?	0	0
Cc1c(NC(=O)c2cccc(S(=O)(=O)N3CCOCC3)c2)c(=O)n(-c2ccccc2)n1C	-	0	0	0
Oc1ccc(CN2CCCc3ccccc32)c2cccnc12	0	-	4.5µM	?
CN1CCN(c2ncncc2-c2ccccc2C(F)(F)F)CC1	0	-	-	-
CCOC1=C2[C@@H](CN(S(=O)(=O)c3ccccc3C)[C@H]2c2ccc(Cl)cc2)[C@H]2C(=O)NC(=O)[C@H]2C1	0	-76	-	-
CCSc1nnc(NC(=O)c2nc(S(=O)(=O)Cc3ccc(F)cc3)ncc2Cl)s1	8.91µM	-102.3	?	0
CCOc1ccc(OCC)c(NC(=O)CSc2nc3c(c(=O)n(C)c(=O)n3C)n2C)c1	-	-	-	0
CC1c2ccccc2SC(CCCN(C)C)c2ccccc21 (stereo not given)	?	-61	?	5.2µM
SMILES	FMDV inh	HCMV antiviral	LASV entry inh	MARV entry inh
CC(C)C[C@@H](CN1CCC[C@@H]1CN1C(=S)NC[C@@H]1Cc1ccccc1)N1C[C@H](Cc2ccc(O)cc2)N(CC2CCCCC2)C1=S	0	0	-	-
CN=C1SC(CC(=O)NCCc2ccc(OC)c(OC)c2)C(=O)N1C (stereo not given)	0	-64!	0	?
CC(C)NC1CCC(Nc2ccnc3cc(Cl)ccc23)CC1 (stereo not given)	0	?	?	2.82µM
CCOc1ccc(CNC(=O)c2ccc(NC(=O)N3CCSc4ncccc43)cc2)cc1	0	0	0	-
CC(=O)c1ccc(OCC(O)CN2CCN(S(=O)(=O)c3c(C)c(C)cc(C)c3C)CC2)cc1 (stereo not given)	0	-72	?	?
CCOP(=O)(OCC)/C(C#N)=C/c1ccc(Br)cc1	0	0	0	?

Compound activity deposited in PubChem BioAssay by National Center for Advancing Translational Sciences (NCATS).
